Data from PubChem BioAssay (EPA / NIEHS).
Results filed as inconclusive are left out. Activity calls are given as the source filed them. The calls were made as follows, unless noted: active = hit-call score of the fitted dose curve at least 0.9, where 1 is the maximum; inactive = score below 0.9.

Legend:
[1] = read-out: E-selectin (Homo sapiens) (UniProt P16581); assay: BSK_3C_Eselectin: BioMAP Diversity Plus: 3C Assay for Eselectin Biomarker Activity (AID 2283015); details: primary human endothelial cells (HUVEC); actives raise or lower the signal
Summary of the method: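 Endpoint derived by bidirectional fitting against DMSO vehicle; signal is ELISA-detected E-selectin from primary HUVEC at 24 h post-dosing, with parallel SRB staining (0.1% SRB, 560 nm) flagging cytotoxicity.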

[2] = read-out: Interleukin-1 alpha (IL1a), IL1A (gene 3552); assay: BSK_BE3C_IL1a: BioMAP Diversity Plus: BE3C Assay for Interleukin-1 alpha (IL1a) Biomarker Activity (AID 2283016); details: primary human bronchial epithelial cells; actives raise or lower the signal
Summary of the method: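 Human primary bronchial epithelial cells, 24 h chemical exposure; IL-1a quantified by ELISA, fitted bidirectionally against DMSO. Cytotoxicity assessed in parallel by SRB total-protein staining at the time of measurement.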

[3] = read-out: Monocyte Chemoattractant Protein-1 (MCP1), CCL2 (gene 6347); assay: BSK_3C_MCP1: BioMAP Diversity Plus: 3C Assay for Monocyte Chemoattractant Protein-1 (MCP1) Biomarker Activity (AID 2283017); details: primary human endothelial cells (HUVEC); actives raise or lower the signal
Summary of the method: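 Using human vascular primary endothelium, researchers measured MCP-1 by ELISA 24 h after treatment, with DMSO serving as negative control for bidirectional fitting.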

[4] = read-out: Monocyte Chemoattractant Protein-1 (MCP1), CCL2 (gene 6347); assay: BSK_4H_MCP1: BioMAP Diversity Plus: 4H Assay for Monocyte Chemoattractant Protein-1 (MCP1) Biomarker Activity (AID 2283018); details: primary human endothelial cells (HUVEC); actives raise or lower the signal
Summary of the method: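 Human umbilical vein endothelial cells (4H system) exposed to chemicals for 24 h in 96-well format. MCP-1 measured by ELISA; bidirectional fitting against DMSO, with SRB total-protein staining in parallel cultures for cytotoxicity.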

[5] = read-out: Human Leukocyte Antigen - DR isotype (HLADR), HLA-DRA (gene 3122); assay: BSK_3C_HLADR: BioMAP Diversity Plus: 3C Assay for Human Leukocyte Antigen - DR isotype (HLADR) Biomarker Activity (AID 2283019); details: primary human endothelial cells (HUVEC); actives raise or lower the signal
Summary of the method: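 Compound added to primary HUVEC cultures, 24 h incubation, then HLA-DR determined by ELISA; endpoint derived by bidirectional fitting relative to DMSO negative control.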

[6] = read-out: Monokine induced gamma interferon (MIG), CXCL9 (gene 4283); assay: BSK_3C_MIG: BioMAP Diversity Plus: 3C Assay for Monokine induced gamma interferon (MIG) Biomarker Activity (AID 2283021); details: primary human endothelial cells (HUVEC); actives raise or lower the signal;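 as to AC50: MIG protein level measured by immunoassay in the treated endothelial cultures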
Summary of the method: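 HUVEC primary endothelial cultures dosed with chemical; MIG quantified by ELISA at 24 h. Data fitted bidirectionally against DMSO control, with parallel SRB total-protein staining for cytotoxicity.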

[7] = biological target: human Vitamin D Receptor (VDR), VDR (gene 7421) (UniProt P11473); assay: ATG_VDR_TRANS: Attagene TRANS-FACTORIAL HepG2 Assay for human Vitamin D Receptor (VDR) (AID 2283022; active = hit-call score of the fitted dose curve at least 0.9, where 1 is the maximum)
Sequence of human Vitamin D Receptor (VDR), VDR (gene 7421) (P11473 whole entry, looked up): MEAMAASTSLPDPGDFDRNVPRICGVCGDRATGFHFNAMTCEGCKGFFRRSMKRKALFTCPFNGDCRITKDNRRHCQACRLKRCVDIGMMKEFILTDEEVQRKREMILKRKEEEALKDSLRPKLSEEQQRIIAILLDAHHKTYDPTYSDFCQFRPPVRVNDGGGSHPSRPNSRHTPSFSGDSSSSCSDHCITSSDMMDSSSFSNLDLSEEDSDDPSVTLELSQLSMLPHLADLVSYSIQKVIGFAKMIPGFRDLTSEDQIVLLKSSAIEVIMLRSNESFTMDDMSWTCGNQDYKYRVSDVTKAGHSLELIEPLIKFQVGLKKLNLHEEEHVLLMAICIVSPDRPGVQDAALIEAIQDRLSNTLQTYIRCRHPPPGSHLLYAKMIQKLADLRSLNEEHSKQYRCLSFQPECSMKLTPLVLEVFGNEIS
Summary of the method: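 Multiplexed TRANS reporter in HepG2; 24 h treatment; reporter mRNA by RT-PCR plus capillary electrophoresis; upregulation scored relative to DMSO.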

[8] = BSK_3C_SRB: Viability Assessment in the BioMAP Diversity Plus: 3C Assay (AID 2283023); details: primary human endothelial cells (HUVEC);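 also: fitted both ways against DMSO so a hit may be signal rise or drop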
Summary of the method: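 Overt cytotoxicity is gauged in parallel confluent HUVEC cultures by SRB total-protein staining at the time of biomarker measurement, 24 h after dosing. Gain or loss of signal is fitted versus DMSO.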

[9] = read-out: Matrix Metallopeptidase 1 (MMP1), MMP1 (gene 4312); assay: BSK_BE3C_MMP1: BioMAP Diversity Plus: BE3C Assay for Matrix Metallopeptidase 1 (MMP1) Biomarker Activity (AID 2283024); details: primary human bronchial epithelial cells; actives raise or lower the signal
Summary of the method: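 Human primary bronchial epithelial cells (BE3C system) dosed for 24 h; MMP-1 quantified by ELISA. Bidirectional fit against DMSO; cytotoxicity tracked in parallel cultures by SRB total-protein staining.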

[10] = BSK_3C_Vis: BioMAP Diversity Plus: 3C Assay for Morphology Visualization (AID 2283025); details: primary human endothelial cells (HUVEC);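 also: fitted both ways so gain or loss versus DMSO counts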;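 as to AC50: light microscopy image of cell morphology used as background control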
Summary of the method: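 Human umbilical vein endothelial cell morphology was inspected by light microscopy 24 h after chemical dosing; scored bidirectionally relative to DMSO.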

[11] = read-out: Pselectin, SELP (gene 6403); assay: BSK_4H_Pselectin: BioMAP Diversity Plus: 4H Assay for Pselectin Biomarker Activity (AID 2283026); details: primary human endothelial cells (HUVEC); actives raise or lower the signal
Summary of the method: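 Primary human umbilical vein endothelial cells were treated 24 h, and cell-surface P-selectin was then quantified by ELISA. Bidirectional fit versus DMSO; cytotoxicity checked in parallel cultures by SRB total-protein staining.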

[12] = BSK_4H_SRB: Viability Assessment in the BioMAP Diversity Plus: 4H Assay (AID 2283027); details: primary human endothelial cells (HUVEC);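 also: cells exposed to compound for 24 h before staining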;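 as to AC50: curves fitted both ways versus DMSO so AC50 may be loss or gain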
Summary of the method: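 Human umbilical vein endothelial cells, 24 h after chemical dosing; total protein measured by 0.1% sulforhodamine B staining after 10% TCA fixation, read at 560 nm. Bidirectional fitting against DMSO.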

[13] = BSK_BE3C_SRB: Viability Assessment in the BioMAP Diversity Plus: BE3C Assay (AID 2283028); details: primary human bronchial epithelial cells;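 as to AC50: fitted both ways so AC50 may mark signal gain or loss versus DMSO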
Summary of the method: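 SRB total-protein staining (0.1%, after TCA fixation) of chemically dosed human bronchial epithelial primary cells at 24 h; DMSO serves as the negative control for bidirectional curve fitting.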

[14] = read-out: Thrombomodulin, THBD (gene 7056); assay: BSK_3C_Thrombomodulin: BioMAP Diversity Plus: 3C Assay for Thrombomodulin Biomarker Activity (AID 2283029); details: primary human endothelial cells (HUVEC); actives raise or lower the signal
Summary of the method: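 Human umbilical vein endothelial cells were exposed to chemicals for 24 h; cell-surface thrombomodulin quantified by ELISA, with bidirectional fitting against DMSO baseline.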

[15] = read-out: Urokinase-type plasminogen activator receptor (uPAR), PLAUR (gene 5329); assay: BSK_4H_uPAR: BioMAP Diversity Plus: 4H Assay for Urokinase-type plasminogen activator receptor (uPAR) Biomarker Activity (AID 2283030); details: primary human endothelial cells (HUVEC); actives raise or lower the signal
Summary of the method: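 Endpoint derived via bidirectional curve fitting against DMSO baseline; readout was ELISA detection of uPAR on umbilical vein endothelial cells at 24 h post-treatment, with SRB-stained parallel cultures assessing cytotoxicity.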

[16] = read-out: Vascular endothelial growth factor receptor 2 (Homo sapiens) (UniProt P35968); assay: BSK_4H_VEGFRII: BioMAP Diversity Plus: 4H Assay for Vascular endothelial growth factor receptor 2 (VEGFR2) Biomarker Activity (AID 2283031); details: primary human endothelial cells (HUVEC); actives raise or lower the signal;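 as to AC50: cell-surface VEGFR2 protein level quantified by ELISA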
Summary of the method: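 In this multiplexed HUVEC system, biomarker ELISA was performed after 24 h chemical exposure. Parallel SRB staining (TCA fixation, 560 nm) tracked cytotoxicity; DMSO served as baseline.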

[17] = read-out: Human Leukocyte Antigen - DR isotype (HLADR), HLA-DRA (gene 3122); assay: BSK_BE3C_HLADR: BioMAP Diversity Plus: BE3C Assay for Human Leukocyte Antigen - DR isotype (HLADR) Biomarker Activity (AID 2283032); details: primary human bronchial epithelial cells; actives raise or lower the signal
Summary of the method: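 Human primary bronchial epithelial cells (BE3C system) exposed to compound for 24 hours; cell-surface HLA-DR measured by ELISA, fitted bidirectionally relative to DMSO. Total protein by SRB in parallel cultures tracked cytotoxicity.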

[18] = read-out: Vascular cell adhesion molecule 1 (VCAM1), VCAM1 (gene 7412); assay: BSK_4H_VCAM1: BioMAP Diversity Plus: 4H Assay for Vascular cell adhesion molecule 1 (VCAM1) Biomarker Activity (AID 2283033); details: primary human endothelial cells (HUVEC); actives raise or lower the signal
Summary of the method: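 Primary human umbilical vein endothelial cells, 4H stimulation system, treated for 24 h; cell-surface VCAM-1 quantified by ELISA. Bidirectional fitting against DMSO; cytotoxicity tracked by SRB total-protein staining in parallel cultures.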

[19] = read-out: Interferon-gamma inducible Protein 10 (IP10), CXCL10 (gene 3627); assay: BSK_BE3C_IP10: BioMAP Diversity Plus: BE3C Assay for Interferon-gamma inducible Protein 10 (IP10) Biomarker Activity (AID 2283034); details: primary human bronchial epithelial cells; actives raise or lower the signal
Summary of the method: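 Primary human bronchial epithelial cells, with IP-10 measured by ELISA 24 hours after chemical dosing. Bidirectional fit against DMSO; cytotoxicity checked by SRB total protein staining in parallel cultures.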

[20] = read-out: Interleukin-8 (IL8), CXCL8 (gene 3576); assay: BSK_3C_IL8: BioMAP Diversity Plus: 3C Assay for Interleukin-8 (IL8) Biomarker Activity (AID 2283020); details: primary human endothelial cells (HUVEC); actives raise or lower the signal
Summary of the method: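 Primary human umbilical vein endothelial cells were dosed for 24 h. IL-8 was quantified by ELISA and fitted bidirectionally against DMSO. Cytotoxicity was assessed in parallel cultures by SRB staining at 560 nm.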

Measured: AC50

Sequence of E-selectin (Homo sapiens) (P16581 whole entry, looked up): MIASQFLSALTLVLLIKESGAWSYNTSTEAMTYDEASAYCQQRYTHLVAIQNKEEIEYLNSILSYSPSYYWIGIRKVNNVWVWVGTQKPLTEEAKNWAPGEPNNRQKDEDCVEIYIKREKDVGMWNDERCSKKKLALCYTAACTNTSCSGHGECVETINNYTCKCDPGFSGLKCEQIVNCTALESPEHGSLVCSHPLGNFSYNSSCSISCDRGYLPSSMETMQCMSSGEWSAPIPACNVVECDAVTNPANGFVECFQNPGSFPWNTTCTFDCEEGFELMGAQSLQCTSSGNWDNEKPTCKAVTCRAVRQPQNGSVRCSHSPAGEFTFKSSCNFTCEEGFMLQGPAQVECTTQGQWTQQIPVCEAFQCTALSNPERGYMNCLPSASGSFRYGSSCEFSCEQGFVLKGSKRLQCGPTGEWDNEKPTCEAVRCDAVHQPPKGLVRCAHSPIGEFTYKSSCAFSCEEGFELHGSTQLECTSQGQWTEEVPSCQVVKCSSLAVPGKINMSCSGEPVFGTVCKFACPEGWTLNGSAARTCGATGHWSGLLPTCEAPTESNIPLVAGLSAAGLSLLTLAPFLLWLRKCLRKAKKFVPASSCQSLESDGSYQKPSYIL

CC(C)(C)CC(C)(C)c1ccc(O)cc1
active: [1] 7.99 µM | [2] 19.5 µM | [3] 9.66 µM | [4] 6.54 µM | [5] 6.4 µM | [6] 12.4 µM | [8] 7.28 µM | [9] 33.7 µM | [10] 6.71 µM | [11] 11.4 µM | [12] 9.01 µM | [13] 13.3 µM | [15] 9.65 µM | [17] 19.3 µM | [18] 7.98 µM | [19] 16.6 µM
inactive: [7] | [14] | [16]

O=C(OC1CCCCC1)c1ccccc1C(=O)OC1CCCCC1
active: [1] 11.3 µM | [2] 11.6 µM | [3] 11.7 µM | [4] 8.94 µM | [5] 8.72 µM | [20] 8.46 µM | [8] 10.9 µM | [9] 4.58 µM | [10] 5.63 µM | [11] 9.57 µM | [12] 13 µM | [15] 13 µM | [16] 9.97 µM | [17] 13 µM | [18] 20.9 µM | [19] 20.9 µM
inactive: [6] | [7] | [13] | [14]

CC12CC1(C)C(=O)N(c1cc(Cl)cc(Cl)c1)C2=O (centres undefined)
inactive: all assays above

C=CC(=O)OCCCCCC(C)C
not listed: [20]
inactive: all other assays above

COP(=S)(OC)Oc1ccc(Sc2ccc(OP(=S)(OC)OC)cc2)cc1
active: [1] 26.5 µM | [2] 7.5 µM | [3] 27.1 µM | [4] 11.8 µM | [5] 28.5 µM | [20] 7.51 µM | [8] 20 µM | [10] 13.6 µM | [11] 14.5 µM | [12] 9.79 µM | [17] 8.14 µM | [18] 30.2 µM | [19] 18.2 µM
inactive: [6] | [7] | [9] | [13] | [14] | [15] | [16]

COP(=S)(OC)Oc1c(Cl)cc(C)cc1Cl
active: [1] 29 µM | [3] 31.4 µM | [4] 3.97 µM | [5] 20 µM | [8] 30.3 µM | [10] 37.5 µM | [11] 33.4 µM | [12] 20 µM | [18] 26.9 µM
not listed: [20]
inactive: all other assays above

COC(=O)Cc1ccccc1
not listed: [10]
inactive: all other assays above

BrCCBr
not listed: [8]
inactive: all other assays above

CN(C)N=O
not listed: [8]
inactive: all other assays above

CC(=O)OC(c1ccccc1)C(Cl)(Cl)Cl (centres undefined)
not listed: [7] | [10]
inactive: all other assays above

CCOP(=S)(OCC)SCSP(=S)(OCC)OCC
not listed: [7]
inactive: all other assays above

Cn1sc(Cl)cc1=O
active: [5] 29.9 µM | [11] 9.68 µM | [18] 20 µM
not listed: [7] | [8]
inactive: all other assays above
